In one test the target is T1, GST-Co-NF-kB (Capsaspora owczarzaki, UniProt F1ARL5 200-546).
T1 sequence: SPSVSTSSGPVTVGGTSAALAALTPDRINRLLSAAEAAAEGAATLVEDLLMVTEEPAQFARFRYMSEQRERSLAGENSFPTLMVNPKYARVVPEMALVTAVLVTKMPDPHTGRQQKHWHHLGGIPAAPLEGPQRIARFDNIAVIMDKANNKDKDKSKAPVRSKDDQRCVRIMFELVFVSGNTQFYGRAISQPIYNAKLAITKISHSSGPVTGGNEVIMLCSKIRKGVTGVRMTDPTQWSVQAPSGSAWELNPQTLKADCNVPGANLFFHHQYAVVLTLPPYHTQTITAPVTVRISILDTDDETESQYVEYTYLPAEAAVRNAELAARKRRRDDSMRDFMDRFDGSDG
Kind of test: protein-binding microarray (PBM); PBM: ~300 nM protein, 6 mM HEPES pH 7.8, 80 mM KCl, 0.5 mM EDTA, 0.5 mM EGTA, 6% glycerol, 35 ng/ul poly-dIdC, 1% milk, 1 h, room temperature; Ap Aiptasia and Nv Nematostella (sea anemones) / Co Capsaspora / Aq Amphimedon (sponge) / Dm Drosophila / Hu human; RHD is the Rel homology domain; high values mean tight binding. As to conditions: dsDNA, one strand shown.
The sequence “CCGATTAACATCAGATACCAGGGTGATGTTAATCGGGTCTTGATTCGCTTGACGCTGCTG” gave a binding signal of 1.09 z-score. Same read-out and setting: to “CCGATTAACATCACACCCGCAACTGATGTTAATCGGGTCTTGATTCGCTTGACGCTGCTG” belongs 1.54 z-score; to “CCGATTAACATCAATGTCGGTGGTGATGTTAATCGGGTCTTGATTCGCTTGACGCTGCTG”, 1.2 z-score; to “CCGATTAACATCATCGCGGGTAGTGATGTTAATCGGGTCTTGATTCGCTTGACGCTGCTG”, 1.37 z-score. On the same count and under the same terms, as for “CCGATTAACATCAGGAAAAAAACTGATGTTAATCGGGTCTTGATTCGCTTGACGCTGCTG”, the figure is 1.06 z-score; as for “CCGATTAACATCAGGGTGTAGTTTGATGTTAATCGGGTCTTGATTCGCTTGACGCTGCTG”, 1.14 z-score.

“CCGATTAACATCATGTCGGGTGATGATGTTAATCGGGTCTTGATTCGCTTGACGCTGCTG” gave a binding signal of 1.26 z-score. The same measure, in the same setting: to “CCGATTAACATCACCCGCTTTATTGATGTTAATCGGGTCTTGATTCGCTTGACGCTGCTG” belongs 1.23 z-score. In turn, “CCGATTAACATCACCCAAAGTTTTGATGTTAATCGGGTCTTGATTCGCTTGACGCTGCTG” yielded a binding signal of 1.24 z-score. Take “CCGATTAACATCAGGGAGCGGTTTGATGTTAATCGGGTCTTGATTCGCTTGACGCTGCTG”: the binding signal is 1.07 z-score. “CCGATTAACATCAGTAGGTGAAGTGATGTTAATCGGGTCTTGATTCGCTTGACGCTGCTG” returned a binding signal of 1.02 z-score. Turning to “CCGATTAACATCAGGTCACCCCATGATGTTAATCGGGTCTTGATTCGCTTGACGCTGCTG”, the binding signal was 2.51 z-score. Still for that read-out and setting: to “CCGATTAACATCAGGGTATAACGTGATGTTAATCGGGTCTTGATTCGCTTGACGCTGCTG” belongs 1.1 z-score. On the same count and under the same terms, to “CCGATTAACATCACAAATTTTCCTGATGTTAATCGGGTCTTGATTCGCTTGACGCTGCTG” belongs 1.2 z-score; to “CCGATTAACATCACCTTCTTTACTGATGTTAATCGGGTCTTGATTCGCTTGACGCTGCTG”, 1.57 z-score; to “CCGATTAACATCAGCCATATTTGTGATGTTAATCGGGTCTTGATTCGCTTGACGCTGCTG”, 1.13 z-score. On the same count and under the same terms, as for “CCGATTAACATCACCCACGAGGGTGATGTTAATCGGGTCTTGATTCGCTTGACGCTGCTG”, the figure is 1.35 z-score. As to “CCGATTAACATCACCCATTTCCGTGATGTTAATCGGGTCTTGATTCGCTTGACGCTGCTG”, the binding signal came to 1.41 z-score. Still for that read-out and setting: as for “CCGATTAACATCACCCTACAAGTTGATGTTAATCGGGTCTTGATTCGCTTGACGCTGCTG”, the figure is 3.08 z-score; as for “CCGATTAACATCACCCACGACGATGATGTTAATCGGGTCTTGATTCGCTTGACGCTGCTG”, 1.01 z-score; as for “CCGATTAACATCACAATAACGGGTGATGTTAATCGGGTCTTGATTCGCTTGACGCTGCTG”, 1.26 z-score. The sequence “CCGATTAACATCAAGAGAGAAAGTGATGTTAATCGGGTCTTGATTCGCTTGACGCTGCTG” had a binding signal of 1.16 z-score. Sequence “CCGATTAACATCAATTTTTGCCCTGATGTTAATCGGGTCTTGATTCGCTTGACGCTGCTG” showed a binding signal of 1.72 z-score.

In another test the target is T2, GST-Dm-Relish (Drosophila melanogaster, UniProt Q94527 99-473).
T2 sequence: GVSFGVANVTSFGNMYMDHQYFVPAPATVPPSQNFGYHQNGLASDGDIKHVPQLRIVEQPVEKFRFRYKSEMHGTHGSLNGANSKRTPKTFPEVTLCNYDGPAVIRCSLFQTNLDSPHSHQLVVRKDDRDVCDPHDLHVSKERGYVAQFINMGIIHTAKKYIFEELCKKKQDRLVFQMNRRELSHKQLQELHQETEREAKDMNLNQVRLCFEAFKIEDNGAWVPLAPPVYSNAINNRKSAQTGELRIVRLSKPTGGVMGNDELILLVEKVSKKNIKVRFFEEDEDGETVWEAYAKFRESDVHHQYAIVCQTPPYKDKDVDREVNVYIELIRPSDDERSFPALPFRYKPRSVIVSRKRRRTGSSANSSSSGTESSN
Described as above. As to conditions: dsDNA, one strand shown.
For the sequence “CCGATTAACATCACTGGAAATTCTGATGTTAATCGGGTCTTGATTCGCTTGACGCTGCTG”, the binding signal amounted to 1.59 z-score. Same read-out and setting: to “CCGATTAACATCAGGAAAAAAACTGATGTTAATCGGGTCTTGATTCGCTTGACGCTGCTG” belongs 1.23 z-score.

Sequence “CCGATTAACATCAGGGTGTAGTTTGATGTTAATCGGGTCTTGATTCGCTTGACGCTGCTG” showed a binding signal of 1.07 z-score. Take “CCGATTAACATCACAAGAATTCCTGATGTTAATCGGGTCTTGATTCGCTTGACGCTGCTG”: the binding signal was 1.19 z-score. Still for that read-out and setting: to “CCGATTAACATCAAGTTTTTTCCTGATGTTAATCGGGTCTTGATTCGCTTGACGCTGCTG” belongs 1.98 z-score. The same measure, in the same setting: as for “CCGATTAACATCACTATTGTACATGATGTTAATCGGGTCTTGATTCGCTTGACGCTGCTG”, the figure is 1.29 z-score; as for “CCGATTAACATCATTTACATTCGTGATGTTAATCGGGTCTTGATTCGCTTGACGCTGCTG”, 1.06 z-score.

As to “CCGATTAACATCAAGTAGTTTCCTGATGTTAATCGGGTCTTGATTCGCTTGACGCTGCTG”, the binding signal was 2.37 z-score.

As for “CCGATTAACATCACAAATTTTCCTGATGTTAATCGGGTCTTGATTCGCTTGACGCTGCTG”, the binding signal is 2.01 z-score.

In turn, “CCGATTAACATCACCATTATAGGTGATGTTAATCGGGTCTTGATTCGCTTGACGCTGCTG” registered a binding signal of 1.48 z-score.

The sequence “CCGATTAACATCAGGAAAAAACATGATGTTAATCGGGTCTTGATTCGCTTGACGCTGCTG” returned a binding signal of 2.35 z-score. As for “CCGATTAACATCACCGAATTTGGTGATGTTAATCGGGTCTTGATTCGCTTGACGCTGCTG”, the binding signal was 1.44 z-score. Still for that read-out and setting: to “CCGATTAACATCACGTAGTTTCCTGATGTTAATCGGGTCTTGATTCGCTTGACGCTGCTG” belongs 1.46 z-score; to “CCGATTAACATCACAGGAAATCCTGATGTTAATCGGGTCTTGATTCGCTTGACGCTGCTG”, 1.25 z-score. Turning to “CCGATTAACATCAGGAAAATTACTGATGTTAATCGGGTCTTGATTCGCTTGACGCTGCTG”, the binding signal was 1.67 z-score. Still for that read-out and setting: to “CCGATTAACATCACGTTATTTCCTGATGTTAATCGGGTCTTGATTCGCTTGACGCTGCTG” belongs 1.09 z-score; to “CCGATTAACATCAAATGTACTAATGATGTTAATCGGGTCTTGATTCGCTTGACGCTGCTG”, 1.5 z-score; to “CCGATTAACATCACCCACGAGGGTGATGTTAATCGGGTCTTGATTCGCTTGACGCTGCTG”, 1.29 z-score. Same read-out and setting: to “CCGATTAACATCACGTTTTTTCCTGATGTTAATCGGGTCTTGATTCGCTTGACGCTGCTG” belongs 1.57 z-score; to “CCGATTAACATCACCCATTTCCGTGATGTTAATCGGGTCTTGATTCGCTTGACGCTGCTG”, 1.34 z-score. The same measure, in the same setting: to “CCGATTAACATCAAGTATTTTCCTGATGTTAATCGGGTCTTGATTCGCTTGACGCTGCTG” belongs 1.84 z-score; to “CCGATTAACATCACCCACGACGATGATGTTAATCGGGTCTTGATTCGCTTGACGCTGCTG”, 1.04 z-score. For “CCGATTAACATCACAATAACGGGTGATGTTAATCGGGTCTTGATTCGCTTGACGCTGCTG”, the binding signal was determined as 1.63 z-score.

In turn, “CCGATTAACATCAGTAAAATCCATGATGTTAATCGGGTCTTGATTCGCTTGACGCTGCTG” came in with a binding signal of 1.44 z-score.
